This note sets out measurements from PubChem BioAssay (NCATS).

Results filed as inconclusive are left out. Where a call stands in place of a potency, no number is given. Calls of active or inactive are those of the source. The call rests on the fitted dose curve; in most records, active means well fitted inhibition curve with a large enough effect; inconclusive means small, poorly fitted or top-dose-only effect; inactive means flat fitted curve, though single readings scatter.
Potency means the concentration at half of the fitted maximal effect.

The subject of the experiment is astro (control astrocytes). Briefly: Drug repurposing screens with cells derived from glioblastoma tumor samples (AID 1345199). Further: nearly all actives have a fitted effect of over 40% in size. The settings on record: viability, ATP luminescence, 48 h; series mostly up to 45.9 µM. The procedure, abridged:
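Four patient lines of CD133+ GBM neurospheres were screened at several concentrations; hits were retested in those lines plus three slower-growing GBM lines, using 48-hour treatment and ATP-based viability.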
As to `NC(=O)CN1CC(O)CC1=O` (stereo not drawn), the Potency entry was “inactive”.
To `CN[C@@H](C)[C@H](O)c1ccccc1` belongs “inactive”; to `O=S(=O)(c1ccc(Cl)cc1)c1ccc(Cl)cc1`, “inactive”; to `CC(C)(C)NC[C@H](O)c1ccc(O)cc1Cl`, “inactive”.
As for `ClC1=C(Cl)[C@]2(Cl)[C@@H]3[C@@H]4C[C@@H]([C@H]5O[C@@H]45)[C@@H]3[C@@]1(Cl)C2(Cl)Cl`, the Potency result is “inactive”.
The same measure for `CC(C)NC(C)Cc1ccc(I)cc1` (stereo not drawn): “inactive”.
For `C[C@@H]1[C@H](O)[C@@H](C)C=CC=CCCC=CC=CC=CC=C[C@H](O[C@H]2O[C@@H](C)[C@H](O)[C@@H](N)[C@@H]2O)CC2O[C@](O)(C[C@@H](O)[C@H](O)CC[C@@H](O)C[C@@H](O)C[C@@H](O)CC(=O)O[C@H]1C)C[C@H](O)[C@H]2C(=O)O`, the Potency result was “inactive”.
In the case of `CCCN(CCC)c1c([N+](=O)[O-])cc(S(N)(=O)=O)cc1[N+](=O)[O-]`, the Potency was 31.6 µM (active).
`CN[C@@H]1C[C@@H](c2ccc(Cl)c(Cl)c2)c2ccccc21`: the Potency was 20 µM (active).
With `S=C(SSC(=S)N1CCCCC1)N1CCCCC1`, the Potency result was “inactive”.
`C[N+](C)(C)CC(=O)O`: the Potency result is “inactive”.
The same measure for `C[C@]12N[C@H](Cc3ccccc31)c1ccccc12`: “inactive”.
With `CC[N+]1(CCOC(=O)C(O)(c2ccccc2)c2ccccc2)CCCCC1`, the Potency result is “inactive”.
As to `COC(C)(C)CCCC(C)C/C=C/C(C)=C/C(=O)OC(C)C` (stereo not drawn), the Potency result was “inactive”.
With `c1ccc(C2(c3ccccc3)CC2C2=NCCN2)cc1` (stereo not drawn), the Potency result was “inactive”.
For the compound `Cc1ccc(Cl)c(O)c1`, the Potency result was “inactive”.
With `NC1=NC(=O)N2CC12` (stereo not drawn), the Potency entry was “inactive”.
For `O=[N+]([O-])c1ccc([As](=O)(O)O)cc1`, the Potency result was “inactive”.
The same measure for `Oc1ccc2c3c1O[C@H]1[C@@H](O)C=C[C@H]4[C@@H](C2)NCC[C@@]341`: “inactive”.
Consider `O=[N+]([O-])c1c2ccccc2cc2ccccc12`, for which the Potency result is “inactive”.
The same measure for `CC(O)CN1CCN(CC(=O)[O-])CCN(CC(=O)[O-])CCN(CC(=O)[O-])CC1.[Gd+3]` (stereo not drawn): “inactive”; for `CCCN1CCC[C@H](c2cccc(O)c2)C1`: “inactive”; for `CC(C)(C)C(O)C(Oc1ccc(Cl)cc1)n1cncn1` (stereo not drawn): “inactive”.
The same measure for `CCCCc1ccc(C(=O)O)nc1`: “inactive”.
In the case of `C[C@]12CCC(=O)C(O)=C1CC[C@@H]1[C@H]3CCC(=O)[C@@]3(C)CC[C@@H]12`, the Potency result is “inactive”.
In the case of `O=C(Nc1ccccc1-c1ccc(Cl)cc1)c1cccnc1Cl`, the Potency entry was “inactive”.
On to `CCOP(=O)(NC(C)C)Oc1ccc(SC)c(C)c1` (stereo not drawn), for which the Potency entry was “inactive”.
For `CC(Cc1ccc(O)cc1)NCC(O)c1cc(O)cc(O)c1` (stereo not drawn), the Potency entry is “inactive”.
As to `CC1(C)CC/C(=C/c2ccc(Cl)cc2)C1(O)Cn1cncn1` (stereo not drawn), the Potency entry was “inactive”.
The same measure for `C[C@]12CC[C@@H]3[C@@H](CCC4=CC(=O)CC[C@@H]43)[C@@H]1CC[C@@H]2OC(=O)CCc1ccccc1`: “inactive”.
To `CC(C)Oc1cccc(NC(=O)c2ccccc2C(F)(F)F)c1` belongs “inactive”; to `CCO/N=C(\CC)C1=C(O)CC(c2c(C)cc(C)cc2C)CC1=O` (stereo not drawn), “inactive”; to `CC(C)NCC(O)c1ccc([N+](=O)[O-])cc1` (stereo not drawn), “inactive”.
In the case of `CCCCC(CC)COC(=O)c1ccccc1C(=O)OCC(CC)CCCC` (stereo not drawn), the Potency entry was “inactive”.
In the case of `CCC1(CCC(C)C)C(=O)NC(=O)NC1=O`, the Potency entry was “inactive”.
In the case of `CC(=O)[O][Hg][c]1ccccc1`, the Potency is 1.26 µM (active).
For `COC(=O)c1cncn1C(C)c1ccccc1` (stereo not drawn), the Potency result was “inactive”.
On to `CO/C=C(/C(=O)OC)c1ccccc1Oc1cc(Oc2ccccc2C#N)ncn1`, for which the Potency was 14.1 µM (active).
